Data published in PubChem BioAssay (Tox21).
Inconclusive results are not listed. Active and inactive are the calls of the source. Unless noted, the call rests on the fitted dose curve; in most records, active means well fitted curve in the direction sought with a large enough effect in the repeat runs; inconclusive means weak or mixed curves; inactive means no such curve, though single readings can be large; an effect the other way counts as inactive or inconclusive.

Experiments:
[1] = qHTS assay to identify small molecule agonists of the vitamin D receptor (VDR) signaling pathway - cell viability counter screen (AID 743224); further: series mostly up to about 63 µM; on the % scale 0 is the no-effect control and ±100 the full control effect; nearly all actives have a fitted effect of over 50% in size
In short: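 In parallel with the bla FRET readout, cytotoxicity toward VDR-bla cells after 16 h compound exposure was assessed by CellTiter-Glo, with luminescence recorded after a 30 min room-temperature incubation.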

[2] = qHTS assay to identify small molecule antagonists of the vitamin D receptor (VDR) signaling pathway - cell viability counter screen (AID 743225); further: on the % scale 0 is the no-effect control and ±100 the full control effect; nearly all actives have a fitted effect of over 50% in size
In short: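 Same-well multiplex: following 16 h treatment of HEK 293T cells carrying a UAS-driven beta-lactamase reporter with compound and agonist (3 nM final), and a 2 h FRET substrate step, CellTiter-Glo was added and luminescence read after 30 min.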

[3] = qHTS assay to identify small molecule agonists of the NFkB signaling pathway (AID 1159509; active means well fitted curve in the direction sought with a large enough effect in the signal ratio in the repeat runs, not every such curve was filed as active; the % refers to the signal ratio; further: series mostly up to about 61 µM; on the % scale 0 is the no-effect control and ±100 the full control effect)
In short: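 Readout: FRET fluorescence, 405 nm excitation, 460/530 nm emission; beta-lactamase expression disrupts FRET. Cells: ME-180 stably carrying NF-kB-driven bla reporter. Compound exposure 5 hr, 37 C, 5% CO2.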

[4] = qHTS assay to identify small molecule agonists of the NFkB signaling pathway - cell viability counter screen (AID 1159515; calls by dose curve; further: series mostly up to about 61 µM; on the % scale 0 is the no-effect control and ±100 the full control effect; nearly all actives have a fitted effect of over 55% in size)
In short: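 Plate 2,000 NFkB-bla ME-180 cells/well; incubate overnight. Add compounds, 5 hr at 37 C. Add FRET substrate, 1.5 hr RT. Add CellTiter-Glo, 30 min RT; read luminescence.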

[5] = qHTS assay to identify small molecule agonists of the endoplasmic reticulum stress response signaling pathway - cell viability counter screen (AID 1159517; calls by dose curve; further: series mostly up to about 61 µM; on the % scale 0 is the no-effect control and ±100 the full control effect; nearly all actives have a fitted effect of over 50% in size)
In short: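 After overnight attachment, ESRE-bla HeLa cells were treated with Tox21 library compounds for 5 hr. CellTiter-Glo luminescence, read 30 min post-addition at room temperature, reported viability.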

[6] = qHTS assay to identify small molecule antagonists of the retinoid-related orphan receptor gamma (ROR-gamma) signaling pathway - cell viability counter screen (AID 1159520); further: on the % scale 0 is the no-effect control and ±100 the full control effect; nearly all actives have a fitted effect of over 50% in size
In short: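 Cytotoxicity was read from cellular ATP (CellTiter-Glo luminescence) after 16 hr at 37 C with 1 uM doxycycline induction. The inducer was added 2 hr after compound transfer to Tet-on ROR gamma CHO cells.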

[7] = molecular target: Nuclear receptor ROR-gamma (Homo sapiens) (UniProt P51449); experiment: qHTS assay to identify small molecule antagonists of the retinoid-related orphan receptor gamma (ROR-gamma) signaling pathway (AID 1159521)
In short: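 Inducible-expression reporter assay: doxycycline (1 uM final) switched on RORγ in CHO cells bearing a ROR response element-luciferase construct, with test compounds present from 2 h beforehand. Decreased luminescence after 16 h defined antagonist activity.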

[8] = qHTS assay to identify small molecule agonists of the AP-1 signaling pathway - cell viability counter screen (AID 1159525; calls by dose curve; further: nearly all actives have a fitted effect of over 55% in size)
In short: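 Intracellular ATP by Cell Titer Glo luminescence (30 min, RT) in the same ME-180 AP-1-bla wells after the 5 h compound exposure at 37 °C. Normalised to tetra n-octyl ammonium bromide and DMSO controls.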

[9] = qHTS assay to identify small molecule agonists of the AP-1 signaling pathway (AID 1159526; calls by dose curve; further: on the % scale 0 is the no-effect control and ±100 the full control effect)
[10] = molecular target: Retinoic acid receptor RXR-alpha (Homo sapiens) (UniProt P19793); experiment: qHTS assay to identify small molecule agonists of the RXR signaling pathway (AID 1159527; calls by dose curve; further: on the % scale 0 is the no-effect control and ±100 the full control effect; nearly all actives have a fitted effect of over 35% in size)
In short: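 Compounds in DMSO were added to RXR-alpha-UAS-bla HEK 293T cells kept in 2% charcoal-stripped serum, and incubated 16 hr at 37 C with 5% CO2. Reporter signal came from a 2 hr B/G FRET substrate step.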

[11] = qHTS assay to identify small molecule agonists of the RXR signaling pathway - cell viability counter screen (AID 1159529)
In short: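 Counter screen: CellTiter-Glo luminescence. Cells: RXR-alpha-UAS-bla HEK 293T. Medium: 2% charcoal-stripped FBS. Treatment: 16 h, 37 C. Reagent incubation: 30 min, RT.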

[12] = qHTS assay to identify small molecule antagonists of the retinoid acid receptor (RAR) signaling pathway - cell viability counter screen (AID 1159551); further: on the % scale 0 is the no-effect control and ±100 the full control effect; nearly all actives have a fitted effect of over 35% in size
In short: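 Viability of C3RL4 cells is quantified from ATP by luminescence after 6 h treatment at 37 C with compounds and 1 uM retinol.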

[13] = qHTS assay to identify small molecule antagonists of the retinoic acid receptor (RAR) signaling pathway (AID 1159552)
In short: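 Antagonism of retinol-induced RARE reporter activity was measured in C3RL4 cells. Exposure to compounds and 1 uM final retinol lasted 6 hr at 37 C, with luminescence as endpoint.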

[14] = qHTS assay to identify small molecule agonists of the retinoic acid receptor (RAR) signaling pathway (AID 1159553); further: on the % scale 0 is the no-effect control and ±100 the full control effect
In short: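 Compounds dissolved in DMSO were pinned onto C3RL4 cells seeded the previous day, and plates were held 6 hr at 37 C. RARE-driven luciferase output was then read by luminescence.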

[15] = qHTS assay to identify small molecule agonists of the endoplasmic reticulum stress response signaling pathway (AID 1159516; active means well fitted activation curve with a large enough effect in the signal ratio in the repeat runs, not every such curve was filed as active; the % refers to the signal ratio; further: on the % scale 0 is the no-effect control and ±100 the full control effect)
In short: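 Beta-lactamase expression from the ER stress response element in HeLa reporter cells is quantified with the LiveBLAzer B/G FRET substrate, read at 405 nm excitation after 2 hr at room temperature, following 5 hr compound treatment at 37 C.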

[16] = qHTS assay to identify small molecule antagonists of the estrogen related receptor (ERR) signaling pathway - cell viability counter screen (AID 1224818)
In short: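 Cytotoxicity check run alongside the ERR antagonist screen: cells exposed to test compounds 17.5 h at 37 C, viability taken as CellTiter-Fluor fluorescence intensity.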

[17] = qHTS assay to identify small molecule antagonists of the estrogen related receptor signaling pathway with the pleiotropic PPARgamma coactivator (PGC) cell viability counter screen (AID 1224822)
In short: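 Viable cell signal (CellTiter-Fluor, 30 min, 37 C/5% CO2) was measured in PGC/ERR cells after a 17.5 h compound incubation.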

Chain of Retinoic acid receptor RXR-alpha (Homo sapiens) (P19793 whole entry, looked up): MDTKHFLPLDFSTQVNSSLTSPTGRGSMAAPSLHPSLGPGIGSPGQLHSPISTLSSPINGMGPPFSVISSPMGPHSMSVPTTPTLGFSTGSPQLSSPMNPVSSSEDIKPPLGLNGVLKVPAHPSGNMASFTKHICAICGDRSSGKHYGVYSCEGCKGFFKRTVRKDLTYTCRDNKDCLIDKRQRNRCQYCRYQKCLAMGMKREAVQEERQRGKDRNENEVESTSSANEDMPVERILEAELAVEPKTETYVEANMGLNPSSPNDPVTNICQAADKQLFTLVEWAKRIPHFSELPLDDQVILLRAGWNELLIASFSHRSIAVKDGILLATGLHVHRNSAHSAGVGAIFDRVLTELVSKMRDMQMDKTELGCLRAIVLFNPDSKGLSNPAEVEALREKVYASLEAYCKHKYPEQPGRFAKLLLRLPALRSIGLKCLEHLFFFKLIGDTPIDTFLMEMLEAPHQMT

COc1ccc2c(c1)c(CC(=O)OCC(=O)O)c(C)n2C(=O)c1ccc(Cl)cc1
inactive: Potency [1] | Potency [2] | outcome [3] | outcome [4] | outcome [5] | outcome [6] | Potency [7] | Potency [8] | outcome [9] | Potency [10] | Potency [11] | outcome [12] | Potency [13] | Potency [14]

COc1nc(N)nc2c1ncn2[C@@H]1O[C@H](CO)[C@@H](O)[C@@H]1O
inactive: Potency [1] | Potency [2] | outcome [3] | outcome [4] | outcome [5] | outcome [6] | Potency [7] | Potency [8] | outcome [9] | Potency [10] | Potency [11] | outcome [12] | Potency [13] | Potency [14]

CN1CCN(c2cc3c(cc2F)c(=O)c(C(=O)O)cn3-c2ccc(F)cc2)CC1
inactive: Potency [1] | outcome [3] | outcome [4] | outcome [5] | outcome [6] | Potency [7] | Potency [8] | outcome [9] | Potency [10] | Potency [11] | outcome [12] | Potency [13] | Potency [14]

CCCCC(CC)COC(=O)c1ccccc1O (centres undefined)
inactive: Potency [1] | Potency [2] | outcome [3] | outcome [4] | outcome [5] | outcome [6] | Potency [7] | Potency [8] | outcome [9] | Potency [10] | Potency [11] | outcome [12] | Potency [13] | Potency [14]

N[C@@H](C(=O)N[C@@H]1C(=O)N2C(C(=O)O)=C(Cl)CS[C@H]12)c1ccccc1
inactive: activity change, negative = cytotoxicity [1] 12.3% [at 13.2 µM] | viability change, negative = cytotoxic [2] -2.62% [at 6.95 µM] | activation [3] -0.195% [at 6.95 µM] | activity, negative = cytotoxic [4] 6.68% [at 6.95 µM] | activity change, negative = cytotoxicity [5] 11.8% [at 6.95 µM] | activity, negative = cytotoxicity [6] 0.217% [at 8.39 µM] | activity change, negative = inhibition [7] 46.6% [at 8.39 µM] | viability change, negative = cytotoxic [8] 3.61% [at 6.97 µM] | activation [9] 0.719% [at 6.97 µM] | activation [10] 3.92% [at 6.98 µM] | activity change, negative = cytotoxicity [11] 16.6% [at 6.97 µM] | activity change, negative = cytotoxicity [12] 2.73% [at 8.39 µM] | activity, negative = inhibition [13] -6.75% [at 8.39 µM] | activation [14] 0.152% [at 8.36 µM]

CC(=O)OCC(=O)[C@@]1(O)CC[C@H]2[C@@H]3CCC4=CC(=O)CC[C@]4(C)[C@H]3C(=O)C[C@@]21C
inactive: Potency [1] | Potency [2] | outcome [4] | outcome [15] | outcome [5] | outcome [6] | Potency [7] | Potency [8] | outcome [9] | Potency [10] | Potency [11] | outcome [12] | Potency [13] | Potency [14] | outcome [16] | outcome [17]

CCOC(=O)[C@H](CCc1ccccc1)N[C@@H](C)C(=O)N1[C@H](C(=O)O)C[C@@H]2CCC[C@@H]21
inactive: Potency [2] | outcome [3] | outcome [4] | outcome [5] | outcome [6] | Potency [7] | Potency [8] | outcome [9] | Potency [10] | Potency [11] | outcome [12] | Potency [13] | Potency [14]

CCCCCSCCCCC
inactive: Potency [1] | Potency [2] | outcome [3] | outcome [4] | outcome [5] | outcome [6] | Potency [7] | Potency [8] | outcome [9] | Potency [10] | Potency [11] | outcome [12] | Potency [13] | Potency [14]

NC(=O)Nc1ccccc1
inactive: Potency [1] | Potency [2] | outcome [3] | outcome [4] | outcome [5] | outcome [6] | Potency [7] | Potency [8] | outcome [9] | Potency [10] | Potency [11] | outcome [12] | Potency [13] | Potency [14]

O=C[C@H](O)[C@@H](O)[C@H](O)[C@H](O)CO
inactive: Potency [1] | Potency [2] | outcome [4] | outcome [15] | outcome [5] | outcome [6] | Potency [7] | Potency [8] | outcome [9] | Potency [10] | Potency [11] | outcome [12]

CC(C)NCC(O)c1ccc(NS(C)(=O)=O)cc1 (centres undefined)
inactive: Potency [1] | Potency [2] | outcome [3] | outcome [4] | outcome [5] | outcome [6] | Potency [7] | Potency [8] | outcome [9] | Potency [10] | Potency [11] | outcome [12] | Potency [13] | Potency [14] | outcome [16] | outcome [17]
